MLLE-PAM2 inh: blocks PAM2 peptide binding to the PABP1 MLLE domain. AID 588489. GST-MLLE / FITC-PAM2 fluorescence polarization. inhibition, % at 20 µM. 360,000 compounds, 0.36% hits; in the data active = inhibition above about 35%, passing the limit was not always enough
PHOSPHO1 inh: blocks human PHOSPHO1 phosphatase activity; Q8TCT1; recombinant PHOSPHO1, absorbance phosphatase assay; inhibition, % at 13.3 µM; 290,000 compounds, 1.1% hits; AID 1565; in the data active = inhibition above about 60%
APOBEC3A inh: inhibitors of human APOBEC3A DNA deaminase. recombinant A3A, FAM/TAMRA ssDNA deamination fluorescence. inhibition, % at 20 µM. 330,000 compounds, 0.41% hits. AID 493011;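 active = at least 40% inhibition at 20 µM here, with at most 30% in a related deaminase screen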
PABP polyA inh: PABP-poly(A) binding inhibition. AID 2014. PABP-poly(A) RNA binding, fluorescence polarization. calls only at 35 µM. 290,000 compounds, 1% hits;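 note: calls also rest on retests at 20 µM and on dose response follow-up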
eIF4H FP inh: inhibitors of RNA binding by human eIF4H. inhibition, % at 35 µM. 290,000 compounds, 0.94% hits. eIF4H fluorescence polarization binding assay. Q15056. AID 2012;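 note: calls also rest on retests at 20 µM and on dose response follow-up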
A3G deaminase: blocks human APOBEC3G single-stranded DNA deamination; 330,000 compounds, 0.28% hits; inhibition, % at 20 µM; recombinant A3G, ssDNA deamination FAM/TAMRA fluorescence; AID 493012;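 active = inhibition of at least 40% at 20 µM, with no more than 30% in the related APOBEC3A deaminase screen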
Target sequence (Q9HC16 whole entry, looked up): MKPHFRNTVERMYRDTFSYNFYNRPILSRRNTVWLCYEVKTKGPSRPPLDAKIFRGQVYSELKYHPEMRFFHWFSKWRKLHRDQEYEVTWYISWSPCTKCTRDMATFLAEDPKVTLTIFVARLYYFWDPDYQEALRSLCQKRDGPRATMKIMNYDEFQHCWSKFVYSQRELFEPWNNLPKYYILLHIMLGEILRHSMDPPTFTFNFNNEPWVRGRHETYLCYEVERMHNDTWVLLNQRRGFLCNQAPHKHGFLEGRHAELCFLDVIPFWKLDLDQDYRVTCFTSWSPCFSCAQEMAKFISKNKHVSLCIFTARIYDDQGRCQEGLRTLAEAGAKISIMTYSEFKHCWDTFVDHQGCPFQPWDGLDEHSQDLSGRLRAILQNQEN
Hits are given with their value; i = inactive; ? = inconclusive; nt = no result given; + = active, no number. An excerpt weighted towards active compounds, which were near 2.6% of everything screened. Unless noted, the rule behind the calls is not given here.

SMILES	MLLE-PAM2 inh	PHOSPHO1 inh	APOBEC3A inh	PABP polyA inh	eIF4H FP inh	A3G deaminase
O=c1[nH]c(=O)n(CCO)c2nnn(Cc3ccccc3)c12	i	i	i	i	i	i
CN1C(=O)S/C(=C/c2cccn2-c2cccc(C(=O)O)c2)C1=O	i	i	nt	i	i	nt
CCOc1ccc(C2CC(=O)n3nc(C45CC6CC(CC(C6)C4)C5)nc3S2)cc1OC (stereo unspecified)	i	84	i	i	i	i
COCCn1c(SCc2nc3sc(C(=O)OC)c(C)c3c(=O)[nH]2)nc2ccccc21	i	92.2	i	i	i	i
Cc1ccccc1NC(=O)NCCCN1CCN(C2CCCCC2)CC1	i	i	i	i	i	i
COc1ccc2c(c1)-c1c(ssc1=S)C(C)(C)N2C(=O)CSC1=NCCS1	i	i	i	i	i	i
O=C1C(=C2CCCCC2)SC(=S)N1Cc1ccco1	i	70	i	i	i	i
Cc1nn(CC(=O)NCCCN2CCCC2)c(=O)c2nn(-c3ccccc3)c(C)c12	i	i	i	i	i	i
CC1CCCC(C)N1c1nnc(NC(=O)Cn2c(=O)oc3ccccc32)s1 (stereo unspecified)	i	62	i	i	i	i
Cc1ccc(NS(=O)(=O)c2ccc(NC(=O)C(C)Sc3ccc(Cl)cc3)cc2)c(C)c1 (stereo unspecified)	i	i	i	i	i	i
O=C(O)c1cccc(-n2cccc2/C=C/[N+](=O)[O-])c1	i	i	i	+	94	i
COc1ccc(NC(=O)C(c2ccc(C)cc2)N(C)C(=O)Cc2cccs2)cc1 (stereo unspecified)	i	i	i	+	62.8	i
O=C(COC(=O)c1cc([N+](=O)[O-])ccc1NCCO)c1ccccc1	i	i	i	i	i	i
CCN(CC)C(=O)CC(c1cc(OC)c(OC)c(OC)c1)c1c(OC)cc(OC)c2ccc(=O)oc12 (stereo unspecified)	i	i	i	i	i	i
COc1cc(OC)c(C2CC(=O)N3CN(c4ccc(C)cc4)CSC3=C2C#N)cc1OC (stereo unspecified)	i	96	i	?	?	i
Cc1nn(C)c(C)c1N1C(=O)c2cccc3c(N)ccc(c23)C1=O	i	i	nt	+	i	nt
CCCCSc1nnc(-c2ccc(NC(=O)CCc3ccccc3)cc2)n1C	i	i	i	i	i	i
Cc1cc(Oc2ccc(N)cn2)ccc1Cl	i	i	i	+	?	i
Clc1cccc(-c2nnc3sc(-c4ccc5c(c4)OCO5)nn23)c1	nt	75.4	nt	i	i	nt
CCCN1CCCc2cc(CN)ccc21	45.1	i	i	+	58.1	i
O=C(COC(=O)c1ccc(NS(=O)(=O)c2cccs2)cc1)NCc1ccco1	i	i	i	+	99.7	i
COC(=O)[C@@]12CCCN1[C@H](c1ccc(-c3ccc(C(C)=O)cc3)c(OC)c1)[C@H]1C(=O)N(C)C(=O)[C@H]12	i	nt	i	nt	nt	i
O=C1CCNc2c(Cl)cc(Cl)cc21	i	i	i	i	51	i
CCOC(=O)c1ccc(N2CSC3=C(C#N)C(c4cccs4)CC(=O)N3C2)cc1 (stereo unspecified)	i	93.7	i	i	i	i
CCCCNC(=S)NNC(=O)c1csc2ccccc12	i	62.0	i	i	i	i
SMILES	MLLE-PAM2 inh	PHOSPHO1 inh	APOBEC3A inh	PABP polyA inh	eIF4H FP inh	A3G deaminase
Nc1[nH]c(=O)[nH]c(=O)c1N=Cc1ccccc1	68.4	nt	nt	nt	nt	nt
CCOc1ccc(CN(C(=O)c2cccs2)C2CCS(=O)(=O)C2)cc1 (stereo unspecified)	i	i	i	i	i	i
O=C(Oc1cc(Cl)ccc1Cl)c1ccc(N2CCOCC2)c([N+](=O)[O-])c1	i	i	i	i	i	i
CCOC(=O)N1C=CC=C[C@@H]2[C@@H](N3C(=O)c4ccccc4C3=O)C(=O)N21	i	i	i	+	i	i
Cn1c(=O)[nH]c2cc(Cl)cnc21	47	i	i	?	?	i
CS/C(=N\S(=O)(=O)c1cccs1)NC(=O)CSc1nc2ccccc2s1	i	100	i	i	i	i
CCn1cc(C(=O)NCCCN2CCN(C)CC2)c(=O)c2cc(S(=O)(=O)N3CCc4ccccc4C3)ccc21	i	i	i	i	i	i
CCC(NC(=O)NC1CCCCC1)c1ccccc1 (stereo unspecified)	i	i	i	i	i	i
COc1cccc(NC(=S)NNC(=O)c2c([N+](=O)[O-])c(C)nn2C)c1	i	82	i	i	i	i
CNC(=S)Nc1sc2c(c1C(=O)OC)CCC2	i	i	i	+	?	i
Cc1ccc(C2=NS(=O)(=O)N(C)C(C(=O)Nc3cc(C)n(CC(=O)N4CCCCC4)n3)=C2)cc1	i	i	i	nt	nt	i
CCN1CCN(c2ccc(S(=O)(=O)N3CCOCC3)cc2NC(=O)c2cccc([N+](=O)[O-])c2)CC1	i	nt	i	nt	nt	i
COc1ccccc1-n1c(CNC(=O)c2ccc(S(=O)(=O)N3CCOCC3)cc2)n[nH]c1=S	i	i	i	i	i	42.4
COc1cc(-c2noc(C)c2/C=C/c2cccc([N+](=O)[O-])c2)cc(OC)c1OC	i	i	i	i	i	i
COc1cc(C(C)=O)ccc1OCC(=O)N(CCC1=CCCCC1)c1c(N)n(Cc2ccccc2)c(=O)[nH]c1=O	i	nt	i	nt	nt	i
